Measurements: the supplement of paper PMC6555819

Key:
Experiment in all cases: PBM binding z-score (relative to random genomic background probes); higher = stronger binding; sequences stand for … in GC…GCGATTGACAGCGTAGAATGAAGG
[1] = tested on: FXR:RXRa (NR concentration 270 nM, RXRa partner concentration 90 nM)
In short: (§1)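 On custom Agilent 4×180K arrays, double-stranded probes with 34-nt variable regions carried direct-repeat seeds, single-nucleotide variants, half-site ablations or random human genomic background. Ligand-free nuclear receptor dimers were applied for 1 h, and binding was read with antibodies against each partner (one per run). Binding z-scores come from regression-normalized fluorescence, with the random background probes as reference.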

[2] = tested on: LXRa:RXRa (NR concentration 270 nM, RXRa partner concentration 90 nM)
In short: as §1

[3] = tested on: LXRa homodimer (NR concentration 270 nM)
In short: as §1

[4] = tested on: LXRb:RXRa (NR concentration 270 nM, RXRa partner concentration 90 nM)
In short: as §1

[5] = tested on: LXRb homodimer (NR concentration 270 nM)
In short: as §1

[6] = tested on: PPARa:RXRa (NR concentration 270 nM, RXRa partner concentration 90 nM)
In short: as §1

[7] = tested on: PPARg:RXRa (NR concentration 180 nM, RXRa partner concentration 90 nM)
In short: as §1

[8] = tested on: PPARg:RXRa 270nM:90nM, anti-RXR (NR concentration 270 nM, RXRa partner concentration 90 nM)
In short: as §1

[9] = tested on: PPARg:RXRa 30nM:10nM, anti-RXR (NR concentration 30 nM, RXRa partner concentration 10 nM)
In short: as §1

[10] = tested on: PPARg:RXRa 90nM:30nM, anti-RXR (NR concentration 90 nM, RXRa partner concentration 30 nM)
In short: as §1

[11] = tested on: PPARg:RXRa DBDmut IVT, anti-RXR (DBD mutation: RXRa K156A/R161A, NR concentration 270 nM, RXRa partner concentration 90 nM)
In short: as §1

[12] = tested on: PPARg:RXRa IVT, anti-PPARg (NR concentration 270 nM, RXRa partner concentration 90 nM)
In short: as §1

[13] = tested on: PPARg DBDmut:RXRa IVT, anti-PPARg (DBD mutation: PPARg1 K132A/R137A, NR concentration 270 nM, RXRa partner concentration 90 nM)
In short: as §1

[14] = tested on: PPARg DBDmut IVT, anti-PPARg (DBD mutation: PPARg1 K132A/R137A, NR concentration 270 nM)
In short: as §1

[15] = tested on: PPARg homodimer (NR concentration 180 nM)
In short: as §1

[16] = tested on: PXR:RXRa (NR concentration 270 nM, RXRa partner concentration 90 nM)
In short: as §1

[17] = tested on: PXR homodimer (NR concentration 270 nM)
In short: as §1

[18] = tested on: RARa:RXR (NR concentration 270 nM, RXRa partner concentration 90 nM)
In short: as §1

[19] = tested on: RARa homodimer (NR concentration 270 nM)
In short: as §1

[20] = tested on: RARb:RXRa (NR concentration 270 nM, RXRa partner concentration 90 nM)
In short: as §1

Sequence	PBM binding z-score [1]	PBM binding z-score [2]	PBM binding z-score [3]	PBM binding z-score [4]	PBM binding z-score [5]	PBM binding z-score [6]	PBM binding z-score [7]	PBM binding z-score [8]	PBM binding z-score [9]	PBM binding z-score [10]	PBM binding z-score [11]	PBM binding z-score [12]	PBM binding z-score [13]	PBM binding z-score [14]	PBM binding z-score [15]	PBM binding z-score [16]	PBM binding z-score [17]	PBM binding z-score [18]	PBM binding z-score [19]	PBM binding z-score [20]
ATCTCTAGGTAACCAAGCTCAGTGAATGCCGAAC	0.0567	-0.156	-0.0842	-0.416	0.643	0.0797	0.181	0.28	-0.0374	0.235	2.93	2.13	1.25	0.885	0.709	-0.105	0.251	0.193	0.798	0.0628
CCTTACGGGTCACTCCAGGTGATAGCATCGGAGT	5.24	5.98	0.158	3.34	-0.0681	4.26	3.57	3.66	1.31	2.64	2.72	3.72	-0.0866	-0.18	1.04	3.75	0.145	3.53	0.42	3.51
TGAATGAGATTATAAGATCAGGGAACGTTGCAAA	-0.81	-0.599	-0.661	-0.508	-0.369	-0.202	0.324	0.0746	0.527	0.406	-1.28	-0.236	0.555	0.576	-1.31	-0.518	-0.193	-0.548	0.0948	-1.13
CGAACTAGGTCAAGGACGGTGAATCTCCGCACGC	3.32	2.02	0.122	1.29	-0.582	4.44	6.87	6.24	3.95	5.89	7.98	7.86	0.422	-0.145	0.732	1.03	-0.242	1.5	-0.265	3.76
GGAACCAGGGCAAAGTTGATAGCATCTGTCGACG	0.769	0.723	-0.0781	0.931	0.32	4.38	7.33	7.61	6.29	7.86	4.31	4.92	0.131	1.82	1.1	0.754	0.639	0.798	0.36	2.22
ACTATTAGTTGACTTAGTGCAACCGATACGACGC	-0.217	-0.0103	-0.0872	-0.107	0.478	-0.0535	0.743	0.105	0.433	0.153	0.167	0.382	0.85	0.707	0.732	0.283	0.128	0.123	0.689	0.309
GTATCAAGGTGAATAGGTCGTTGATGAGTAGGCG	0.903	1.1	0.272	0.689	0.229	2.65	2.43	2.76	1.16	2.08	3.31	4.02	1.21	0.758	1.45	0.996	0.271	2.01	0.786	2.14
CAAACTAGGTCATCCAGGACAGTGAATACATTGA	4.46	3.23	1.22	2.51	0.932	5.12	8.08	6.82	4.42	6.36	8.23	8.47	4.2	2.88	2.69	2.23	1.49	2.85	1.49	3.84
CCTTACGGGTCACTCCAGTTTATAGCATCGGAGT	5.02	6.61	0.838	3.77	-0.0101	4.4	3.25	3.3	1.11	2.27	2.98	3.39	0.913	0.686	2.32	6.04	1.06	3.6	0.603	3.74
AATACAGGGTCACTAGGCCACAGTAGGTACGAAT	6.38	4.76	1.17	4.02	1.04	6.17	8.82	7.43	4.24	6.72	4.65	6.73	4.31	2.11	3.96	3.36	0.57	4.14	1.37	4.27
CCAGTCAGGTGAAAGGTAACTCAGTCTGGTACGC	0.669	0.466	-0.287	0.541	-0.583	3.61	6.45	6.44	5.15	7.56	3.47	3.78	-0.52	-0.877	1.17	0.577	-0.2	1.58	0.202	1.55
TATACAGGGTCAAAGGCCAGAGAACGAATGTCGA	6.59	6.22	2.13	4.88	2.25	6.02	8.23	7.5	5.41	7.34	2.4	4.67	1.74	1.99	2.58	4.27	0.698	6.02	1.1	4.27
TTACCAAGGTGAGCTGAGGTCCTTGATCCAACTC	0.6	-0.364	-0.744	-0.383	-1.22	0.604	-0.286	0.115	-0.357	-0.0305	0.555	1.8	-0.248	-1.12	-0.702	1.26	-0.737	0.613	-1.39	1.04
AGTCAAAGTTCATCTAGATAACGTAAGATATGCT	7.05	5.89	5.02	4.13	1.82	5	6.44	6.12	3.12	5.43	0.216	2.84	1.25	1.73	2.62	5	4.36	3.39	1.59	4.9
ACTATTAATTGAGACGAGGGCAACCGATAGGTTG	0.638	0.579	0.685	0.313	0.479	0.542	0.7	0.479	0.271	0.408	0.0464	0.914	1.03	1.13	2.25	0.755	1.25	0.914	1.68	1.01
